Assay outcomes deposited in PubChem BioAssay by several laboratories.
An excerpt weighted towards active compounds, which were near 12% of everything screened.
WT yeast gro inh: growth inhibition of WT yeast, mitochondrial fusion screen; 190,000 tested, 2.1% active; inhibition, % at 10 µM; AID 1362; mitochondrial fusion phenotypic screen, WT strain; in the data active = inhibition above about 58%; tested in S. cerevisiae
L major viab: reduces viability of Leishmania major promastigotes | resazurin fluorescence viability | inhibition, % at 10 µM | 200,000 tested, 9% active | AID 1063; in the data active = inhibition above about 50%;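 also: promastigotes grown with compound for 44 hours at 28 °C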
Calpain2 inh: blocks pig calpain II enzyme activity; purified calpain II, fluorogenic peptide substrate, 30 min; inhibition, % at 16 µM; 220,000 tested, 0.37% active;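 active = inhibition above about 50%, limit read from the data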
ROMK primary: human ROMK K+ channel modulation, primary screen; P48048; Tet-inducible ROMK, thallium flux fluorescence; actives lie on both sides; B-score at 10 µM; 130,000 tested, 2% active; AID 1918;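 active = signal ratio slope over the read window, or its plate-corrected B-score, at least 3 SD from the plate mean, either direction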;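 also: B-score of the F/F0 ratio slope over 7 to 12 s after thallium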
Target sequence (P48048 whole entry, looked up): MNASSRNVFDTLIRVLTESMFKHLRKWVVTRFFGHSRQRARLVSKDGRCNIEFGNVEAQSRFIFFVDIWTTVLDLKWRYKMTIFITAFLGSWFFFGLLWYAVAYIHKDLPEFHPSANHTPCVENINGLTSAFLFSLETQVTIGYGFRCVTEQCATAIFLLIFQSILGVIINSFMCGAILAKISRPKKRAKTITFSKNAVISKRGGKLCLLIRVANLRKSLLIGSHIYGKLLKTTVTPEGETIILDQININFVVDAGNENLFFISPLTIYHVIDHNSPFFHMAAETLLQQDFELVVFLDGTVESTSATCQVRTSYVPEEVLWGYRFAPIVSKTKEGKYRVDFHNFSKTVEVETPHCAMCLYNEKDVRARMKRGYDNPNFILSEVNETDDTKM
KCC2 mod: KCC2 (human) Cl- transport modulation | 190,000 tested, 2.2% active | KCC2 cells, thallium flux FluoZin-2 fluorescence | Q9H2X9 | B-score of Tl+ flux slope (higher = more flux/activation; lower = inhibition) at 10 µM;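 active = thallium flux slope and its plate-corrected score both differing from the plate sample mean at a set confidence after two filtering rounds, in either direction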;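 also: slope of fluorescence scaled to starting intensity during 10 to 20 s after thallium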
KCC2 sec1: confirmation of human KCC2 transport modulators | shares compounds with KCC2 mod | HEK293-KCC2, thallium flux, FluoZin2 fluorescence; stronger effect = higher value | normalised thallium flux (F/F0 slope) at 10 µM | 3,700 tested, 15% active | AID 1713;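 active = thallium flux slope above the same plate's solvent-only control mean plus 3 SD; inconclusive = the two replicate wells disagree; inactive = no significant difference from solvent-only control wells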
KCC2 bumet counter: bumetanide-insensitive thallium flux in KCC2 cells with ouabain, counter-screen; 3,700 tested, 49% active; AID 1714; HEK293-KCC2 + bumetanide/ouabain, thallium flux FluoZin2; stronger effect = higher value; shares compounds with KCC2 mod; normalized thallium flux at 10 µM;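 active = thallium entry rate above the same plate's blocked-transporter control wells by more than 3 SD; inconclusive = the two repeat wells disagree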;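 also: raw slope of fluorescence over initial fluorescence between 10 and 20 s after thallium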
KCC2 secondary2: confirmation of human KCC2 transport modulators; normalized thallium flux at 10 µM; 3,700 tested, 23% active; HEK293-KCC2, thallium flux FluoZin2 fluorescence; actives lie on both sides; F/F0 rise rate, 10–20 s post-thallium; shares compounds with KCC2 mod;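 active = thallium flux slope more than 3 SD above or below the plate's solvent-only control mean, mostly below; inconclusive = the two repeat wells disagreed; inactive = no significant shift from solvent-only controls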;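 also: raw slope with 0.1% DMSO as baseline and bumetanide as block control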
HEK293 Tl flux: counter-screen for KCC2 modulators: effect in parental HEK293 cells. AID 1716. 3,700 tested, 46% active. thallium flux FluoZin2, ouabain; baseline-ratio fluorescence slope, 10–20 s after thallium. shares compounds with KCC2 mod. thallium flux rate (normalised fluorescence) at 10 µM;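 active = thallium flux rate significantly above the same plate's solvent-only control wells, beyond their mean plus 3 SD; inconclusive = the two replicate wells gave conflicting results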
KCC2 retest ouab: confirmation of human KCC2 modulators with ouabain; HEK293-KCC2, thallium flux FluoZin2 fluorescence; bidirectional: low = inhibitor, high = activator; raw Tl+ flux slope (below DMSO = inhibition, above = activation) at 10 µM; 3,700 tested, 48% active; shares compounds with KCC2 mod;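 active = thallium flux slope beyond 3 SD from same-plate DMSO control mean in most replicates, usually higher, sometimes lower; inconclusive = repeat tests gave conflicting results; inactive = no significant difference from controls in most replicates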;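 also: slope of initial-normalized fluorescence between seconds 10 and 20 after thallium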
HEK293 Tl flux2: parental HEK flux effect, counter-screen 2; HEK293 parental, thallium flux FluoZin-2 fluorescence slope; shares compounds with KCC2 mod; 3,700 tested, 33% active; thallium flux slope at 10 µM;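 active = thallium flux slope above the same plate's solvent-control mean plus 3 SD in both duplicate wells; inconclusive = duplicate wells that disagreed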;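 also: run without ouabain in cells lacking the KCC2 cotransporter; slope of fluorescence scaled to its starting value between 10 and 20 s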
Numbers without * were called inactive; ? = inconclusive; . = no result shown.

SMILES	WT yeast gro inh	L major viab	Calpain2 inh	ROMK primary	KCC2 mod	KCC2 sec1	KCC2 bumet counter	KCC2 secondary2	HEK293 Tl flux	KCC2 retest ouab	HEK293 Tl flux2
C=CCn1nc([N+](=O)[O-])nc1Sc1cccc2cccnc12	-24	58*	-4	0.97	12*	0.015*	0.06*	0.03	0.018*	0.036*	0.011*
Cc1ccc(S(=O)(=O)N2CCC(C(=O)NCc3ccccc3Cl)CC2)cc1	17	73*	-4	-1.4	-2.9*	0.0052	0.0045	0.028	0.0071	0.015*	0.011
Cc1ccc(/C=N/NC(=O)C(=O)N/N=C/c2ccc(C)o2)o1	-1	16	-159	-0.21	0.8	.	.	.	.	.	.
COCC(=O)Nc1cc(=O)n(C)c(=O)n1C	-5	-6	-13	.	-1.2	.	.	.	.	.	.
COCCCNC(=O)COc1ccc(Cl)c(C)c1	-24	-7	-20	.	0.69	.	.	.	.	.	.
O=[N+]([O-])c1cc(Cl)c(O)c2ncccc12	56	14	47	-1.8	4.5*	0.013*	0.016*	0.032	0.011*	?	?
COc1ccc(CN(Cc2cc3cccc(C)c3n3nnnc23)C(=O)N2CCOCC2)cc1	5	22	-17	0.32	-0.71	.	.	.	.	.	.
COc1cc(/C=C/c2ccc3c(Br)cc(Br)c(O)c3n2)ccc1O	.	.	-37	.	7.5*	0.011	0.013*	0.035	0.0091*	0.023	0.01
CCn1c(SCC(=O)Nc2nc3ccccc3s2)nc2c(c1=O)SC(C)C2 (centres undefined)	5	26	39	.	-4.1*	0.0072	0.0052	0.03	0.0057*	0.02*	0.0091
CCOC(=O)c1cnc(-n2nc(C)cc2C)nc1NNc1ncc(-c2ccccc2)cn1	.	.	-3	.	8.5*	0.0067	0.024*	0.032	0.017*	0.027*	0.021*
CN(C)S(=O)(=O)c1ccc(NC(=S)NC(=O)c2cccs2)cc1	6	4	9	0.12	4*	0.0094	0.016*	0.029	0.0084*	?	0.0097
O=C1CCC([N+](=O)[O-])C(c2cccc([N+](=O)[O-])c2)N1 (centres undefined)	3	0	2	-0.8	1.1	.	.	.	.	.	.
CC1Cc2ccccc2N1C(=O)c1ccc(N2CCCCC2)c([N+](=O)[O-])c1 (centres undefined)	43	4	37	.	-4.7*	0.011	?	?	0.0069	0.013*	0.01
COc1ccc(CCC(C)Nc2ccccc2F)cc1 (centres undefined)	14	-9	8	0.23	-0.43	.	.	.	.	.	.
O=C(Nc1nnc(COc2ccccc2F)s1)Nc1ccccc1F	.	.	13	.	2.6*	0.0086	0.0054	0.032	0.0078	0.022	0.01
C/C(=N\NC(=S)NCc1ccccc1)c1ccc2ccccc2c1	64*	44	13	1.1	6*	0.0085	0.019*	0.027	0.0085*	?	0.0093
CCOC(=O)/C(C#N)=C1/C=C(C)NC(c2ccccc2O)=N1	-12	-4	-11	-2.1	-3.8*	0.0071	0.0036	0.022*	0.0053*	0.013*	?
C=CCNC(=S)N/N=C(\C)c1cccc(OC)c1	34	13	7	-0.68	4.9*	0.013*	0.043*	0.032	0.015*	0.026	0.012*
COc1ccc(-c2c[n+](CC(=O)c3ccccc3)c3n2CCCCC3)cc1	.	.	-13	-3.2	-0.62	.	.	.	.	.	.
Cc1ccc(/C=N\Nc2nc3ccc(Cl)cc3[nH]2)o1	20	99*	14	-0.098	4.8*	0.0071	0.0043	0.031	?	0.019	0.012
O=C(CN1CCN(C/C=C/c2ccccc2)CC1)Nc1ccccc1C(=O)NC1CC1	.	.	-11	.	-1.7	.	.	.	.	.	.
CCOC(=O)c1c(C)[nH]c(N=Nc2cccc(OC)c2)c1C	67	6	18	0.51	1	.	.	.	.	.	.
